Measured values published in PubChem BioAssay AID393 (SGCOxCompounds, 2006).
Active and inactive are the calls of the source. How the calls were made is not given here.

molecular target: Serine/threonine-protein kinase pim-1 (Homo sapiens) (UniProt P11309); assay: compound-induced PIM1 thermal stabilization – biophysical, human, melting temperature shift (AID 393); conditions: Thermal shift assay, hits give high values; at 10 µM, protein 2 µM, buffer 10 mM PIPES, pH 6.5, NaCl 150 mM unless noted
Sequence (P11309 whole entry, looked up): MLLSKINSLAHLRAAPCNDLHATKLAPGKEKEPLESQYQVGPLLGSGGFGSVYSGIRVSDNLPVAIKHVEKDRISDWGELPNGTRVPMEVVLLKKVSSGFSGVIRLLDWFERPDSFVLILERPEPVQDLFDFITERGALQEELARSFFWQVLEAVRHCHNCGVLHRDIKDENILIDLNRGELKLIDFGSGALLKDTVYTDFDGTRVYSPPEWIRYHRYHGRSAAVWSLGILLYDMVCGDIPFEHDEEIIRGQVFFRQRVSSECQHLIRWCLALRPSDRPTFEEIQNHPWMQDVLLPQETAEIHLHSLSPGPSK

Tm shift, active:
Oc1cccc(-c2cnc3ccc(NC4CCOCC4)nn23)c1 3.66 Celsius, Cc1cc(Br)c2c(c1)=C(c1[nH]c(=S)[nH]c1O)C(=O)N=2 4.68 Celsius, O=c1[nH]cnc2c1sc1nc3ccccc3cc12 3.3 Celsius, COCCNc1ccc2ncc(-c3cccc(C(C)=O)c3)n2n1 4.92 Celsius, OCC(O)CCO/N=C1/C(c2c(O)[nH]c3ccccc23)=Nc2ccccc21 (configuration not stated) 4.1 Celsius [at 10 µM, protein 2 µM, buffer 10 mM Na Citrate, pH 6.5, NaCl 150 mM], CCC(CO)Nc1ccc2ncc(-c3ccc(O)cc3)n2n1 (configuration not stated) 6.96 Celsius, COC(=O)c1cnc2oc3ccc(O)cc3c2c1-c1ccccc1 6.2 Celsius [at 10 µM, protein 2 µM, buffer 10 mM Na Citrate, pH 6.5, NaCl 150 mM], Oc1cccc(-c2cnc3ccc(NCC4CC4)nn23)c1 4.42 Celsius, Nc1cccc(-c2cnn3ccc(Nc4cccc(Cl)c4)nc23)c1 6.21 Celsius, CCC(CO)Nc1ccc2ncc(-c3cccc(C(C)=O)c3)n2n1 (configuration not stated) 6.85 Celsius, COc1cc(O)c2c(c1)oc(=O)c1c3cc(O)c(O)cc3oc21 3.8 Celsius [at 10 µM, protein 2 µM, buffer 10 mM Na Citrate, pH 6.5, NaCl 150 mM], O=C(c1ccc(Nc2nccc(-c3cc4ccccc4s3)n2)cc1)N1CCC(N2CCCC2)CC1 3.7 Celsius [at 10 µM, protein 2 µM, buffer 10 mM Na Citrate, pH 6.5, NaCl 150 mM], CC(C)[C@@H](CO)Nc1ccc2ncc(-c3cccc(F)c3)n2n1 5.64 Celsius, Fc1ccc(-c2cnc3ccc(NC4CCOCC4)nn23)cc1 7.86 Celsius, O=C1Cc2c([nH]c3ccc(Br)cc23)-c2ccccc2N1 3.9 Celsius [at 10 µM, protein 2 µM, buffer 10 mM Na Citrate, pH 6.5, NaCl 150 mM], Cn1cc(C2=C(c3c4n(c5ccccc35)CCC(CN)C4)C(=O)NC2=O)c2ccccc21 (configuration not stated) 5.8 Celsius [at 10 µM, protein 2 µM, buffer 10 mM Na Citrate, pH 6.5, NaCl 150 mM], CCCCc1c(-c2ccc(O)cc2)[nH]c2nccnc12 4 Celsius [at 10 µM, protein 2 µM, buffer 10 mM Na Citrate, pH 6.5, NaCl 150 mM], O=Nc1c(-c2c(O)[nH]c3ccc(S(O)(O)O)cc23)[nH]c2ccccc12 4.2 Celsius [at 10 µM, protein 2 µM, buffer 10 mM Na Citrate, pH 6.5, NaCl 150 mM], c1ccc(-c2cnc3ccc(NCc4cccs4)nn23)cc1 5.81 Celsius [at 5 µM, protein 1 µM, buffer 10 mM HEPES], O=C(O)c1cccc(-c2cnc3ccc(NC4CCOCC4)nn23)c1 9.27 Celsius, O=C1NC(=O)c2c1c1c3ccccc3[nH]c1c1[nH]c3cc(Br)ccc3c21 7.64 Celsius, O=c1c(O)c(-c2ccc(O)c(O)c2)oc2cc(O)cc(O)c12 9.8 Celsius [at 10 µM, protein 2 µM, buffer 10 mM Na Citrate, pH 6.5, NaCl 150 mM], O=C(O)c1cccc(-c2cnc3ccc(NCC4CC4)nn23)c1 3.62 Celsius, O=C1NC(=O)C(c2c[nH]c3ccccc23)=C1c1c[nH]c2ccccc12 5.8 Celsius [at 10 µM, protein 2 µM, buffer 10 mM Na Citrate, pH 6.5, NaCl 150 mM], CC(C)[C@@H](CO)Nc1ccc2ncc(-c3cccc(O)c3)n2n1 3.61 Celsius, O=C1Nc2ccc(I)cc2/C1=C/c1cc(Br)c(O)c(Br)c1 7.2 Celsius [at 10 µM, protein 2 µM, buffer 10 mM Na Citrate, pH 6.5, NaCl 150 mM], Brc1c(Br)c(Br)c2n[nH]nc2c1Br 4.6 Celsius [at 10 µM, protein 2 µM, buffer 10 mM Na Citrate, pH 6.5, NaCl 150 mM]
